Test results taken from PubChem BioAssay (NCI).
“And” between values parts separate entries of the source, which are not always exact repeats. Identical values can stand only once. About 79,000 compounds went through this panel and 15% of them were active in at least one assay; those are over-represented in the sample as a whole. More than one record can exist for a structure, and the calls need not agree. The source made the active and inactive calls. No stated cut-off is given here; in the data, active means growth inhibition above about 70%; inactive means the rest.

Experiments:
[1] = NCI Yeast Anticancer Drug Screen. Data for the rad52 strain (AID 147);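 further: 0% = growth of vehicle-treated control cultures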; conditions: S. cerevisiae rad52 mutant growth inhibition, stronger effect = higher value
Method in brief: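 The repair-mutant yeast strain was incubated with compounds, then growth was read and inhibition derived relative to vehicle.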

[2] = NCI Yeast Anticancer Drug Screen. Data for the wt1 strain (AID 149);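 further: 0% = growth of vehicle-treated wt1 cultures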; conditions: S. cerevisiae wt1 strain (SPY 50644) growth inhibition, stronger effect = higher value
Method in brief: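 Each compound is tested on wt1 yeast and the loss of growth versus vehicle gives the inhibition value.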

[3] = NCI Yeast Anticancer Drug Screen. Data for the rad50EPP+ strain (AID 151);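 further: 0% = growth of vehicle-treated control cultures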; conditions: S. cerevisiae rad50 mutant strain, stronger effect = higher value
Method in brief: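 Vehicle-normalised growth inhibition; rad50EPP+ yeast strain, altered in DNA damage repair, compound-treated.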

[4] = NCI Yeast Anticancer Drug Screen. Data for the mgt1 strain (AID 153); conditions: S. cerevisiae mgt1 mutant growth inhibition, stronger effect = higher value
Method in brief: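 Vehicle-normalized growth inhibition is determined in mgt1 yeast, a strain selected for a defined alteration in DNA repair or cell cycle control.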

[5] = NCI Yeast Anticancer Drug Screen. Data for the rad50 strain (AID 155);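 further: 0% = growth of vehicle-only cultures of the same strain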; conditions: S. cerevisiae rad50 strain growth inhibition, stronger effect = higher value
Method in brief: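 Vehicle-treated cultures provide the reference for the growth inhibition reported for compound-exposed, repair-deficient yeast.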

[6] = NCI Yeast Anticancer Drug Screen. Data for the mec2-1 strain (AID 157); conditions: S. cerevisiae mec2-1 strain, stronger effect = higher value
Method in brief: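 Mutant yeast (mec2-1) grown with compound; growth inhibition relative to vehicle control reported.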

[7] = NCI Yeast Anticancer Drug Screen. Data for the rad14 strain (AID 159);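 further: 0% = growth of vehicle-treated control cultures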; conditions: S. cerevisiae rad14 strain growth inhibition, stronger effect = higher value
Method in brief: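 Inhibition of growth is reported for a repair-deficient yeast mutant following compound treatment, calculated relative to cultures that received vehicle.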

[8] = NCI Yeast Anticancer Drug Screen. Data for the sgs1 mgt1 strain (AID 161);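 further: 0% = growth of cultures given vehicle only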; conditions: S. cerevisiae sgs1 mgt1 strain, stronger effect = higher value
Method in brief: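 Compounds are added to genetically altered yeast, and growth is compared with cultures given vehicle alone to give percent inhibition.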

[9] = NCI Yeast Anticancer Drug Screen. Data for the CLN2oe strain (AID 163);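 further: 0% = growth of vehicle-only control cultures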; conditions: S. cerevisiae CLN2oe strain, stronger effect = higher value
Method in brief: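 Compounds are applied to yeast harbouring a defined cell-cycle control change; reduced growth compared with vehicle-treated controls gives the value.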

[10] = NCI Yeast Anticancer Drug Screen. Data for the cln2 rad14 strain (AID 165);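 further: 0% = growth equal to vehicle treated cultures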; conditions: S. cerevisiae cln2 rad14 strain, stronger effect = higher value
Method in brief: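 Readout is yeast growth inhibition versus vehicle-treated controls, using a strain with cln2 and rad14 alterations exposed to compound.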

[11] = NCI Yeast Anticancer Drug Screen. Data for the bub3 strain (AID 167); conditions: S. cerevisiae bub3 mutant strain, stronger effect = higher value
Method in brief: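 Mutant yeast screening strain plus compound; vehicle-treated cultures serve as the 0% inhibition reference.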

[12] = NCI Yeast Anticancer Drug Screen. Data for the wt2 strain (AID 169); conditions: S. cerevisiae wt2 strain growth inhibition, stronger effect = higher value
Method in brief: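 Against vehicle-treated controls, the growth of yeast exposed to each compound was compared, and the inhibition was recorded.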

[13] = NCI Yeast Anticancer Drug Screen. Data for the mlh1 strain (AID 171);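 further: 0% = growth of vehicle-treated control cultures of the same strain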; conditions: S. cerevisiae mlh1 strain growth inhibition, stronger effect = higher value
Method in brief: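 Measured: yeast growth. Reference: vehicle-treated controls. Organism: strain with a defined alteration affecting DNA damage repair or cell cycle control, treated with compound.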

[14] = NCI Yeast Anticancer Drug Screen. Data for the sgs1 strain (AID 173);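 further: 0% = growth of vehicle-only control cultures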; conditions: S. cerevisiae sgs1 mutant, stronger effect = higher value
Method in brief: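 Each compound was added to cultures of the altered yeast strain. Growth was recorded, and inhibition was derived by comparison with vehicle controls.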

[15] = NCI Yeast Anticancer Drug Screen. Data for the mlh1 rad18 strain (AID 175); conditions: S. cerevisiae mlh1 rad18 strain growth inhibition, stronger effect = higher value
Method in brief: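 Genetically defined yeast (DNA repair-deficient) exposed to compounds; growth inhibition determined relative to vehicle.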

[16] = NCI Yeast Anticancer Drug Screen. Data for the rad18 strain (AID 177); conditions: S. cerevisiae rad18 mutant growth inhibition, stronger effect = higher value
Method in brief: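 Vehicle-treated cultures served as the baseline for scoring compound-induced growth inhibition in DNA-repair-mutant yeast.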

[17] = at 5.0 µM (retest, dose inferred, filed as 0.5)
[18] = at 50.0 µM (retest, dose inferred, filed as 5.0)

Measured: growth inhibition

CC(C)(C)[Si](C)(C)OCC1CCC(n2cnc3c(NC(=O)c4ccccc4)ncnc32)O1 (stereo unspecified)
inactive: [1]; at 1.2 µM -2% | [1]; at 3.7 µM -3% | [1]; at 11.0 µM -2% | [1]; at 33.0 µM -1% | [1]; at 100.0 µM -2% | [2]; at 1.2 µM 0% | [2]; at 3.7 µM 0% | [2]; at 11.0 µM 0% | [2]; at 33.0 µM 4% | [2]; at 100.0 µM -2% | [3]; at 1.2 µM -3% | [3]; at 3.7 µM -2% | [3]; at 11.0 µM 1% | [3]; at 33.0 µM 5% | [3]; at 100.0 µM 5% | [4]; at 1.2 µM -3% | [4]; at 3.7 µM -6% | [4]; at 11.0 µM 0% | [4]; at 33.0 µM 0% | [4]; at 100.0 µM -2% | [5]; at 1.2 µM 1% | [5]; at 3.7 µM -49% | [5]; [17] 0% | [5]; at 11.0 µM -28% | [5]; at 33.0 µM 2% | [5]; [18] 31% | [5]; at 100.0 µM 1% | [6]; at 1.2 µM -3% | [6]; at 3.7 µM 0% | [6]; [17] -2% | [6]; at 11.0 µM -1% | [6]; at 33.0 µM 0% | [6]; [18] 49% | [6]; at 100.0 µM 0% | [7]; at 1.2 µM -1% | [7]; at 3.7 µM -2% | [7]; at 11.0 µM 3% | [7]; at 33.0 µM 3% | [7]; at 100.0 µM 2% | [8]; [17] -1% | [8]; [18] 6% | [8]; at 50.0 µM 27.2% | [9]; at 1.2 µM -2% | [9]; at 3.7 µM 0% | [9]; at 11.0 µM 5% | [9]; at 33.0 µM -1% | [9]; at 100.0 µM -4% | [10]; [17] -4% | [10]; [18] 30% | [10]; at 50.0 µM 42.2% | [11]; at 1.2 µM 2% | [11]; at 3.7 µM 0% | [11]; [17] -2% | [11]; at 11.0 µM 1% | [11]; at 33.0 µM -2% | [11]; [18] 30% | [11]; at 50.0 µM 23.1% | [11]; at 100.0 µM -4% | [12]; at 1.2 µM -1% | [12]; at 3.7 µM 7% | [12]; at 11.0 µM -2% | [12]; at 33.0 µM 5% | [12]; at 100.0 µM -1% | [13]; at 1.2 µM 0% | [13]; at 3.7 µM -3% | [13]; at 11.0 µM -1% | [13]; at 33.0 µM -1% | [13]; at 100.0 µM -1% | [14]; at 1.2 µM -2% | [14]; at 3.7 µM -2% | [14]; at 11.0 µM 0% | [14]; at 33.0 µM 1% | [14]; at 100.0 µM 0% | [15]; [17] -5% | [15]; [18] 47% | [16]; at 1.2 µM -3% | [16]; at 3.7 µM 2% | [16]; at 11.0 µM -1% | [16]; at 33.0 µM 1% | [16]; at 100.0 µM -1%
active: [5]; at 50.0 µM 87.5% | [6]; at 50.0 µM 90% | [15]; at 50.0 µM 80.9%

Cc1cc(-c2cc(C)c(O)c(C(C)(C)C)c2)cc(C(C)(C)C)c1O
45% (inactive) and 90% (active): [8]; [18]
77.8% (active) and 65.8% (inactive): [10]; at 50.0 µM
active: [1]; at 100.0 µM 75% | [2]; at 100.0 µM 70% | [5]; [18] 98% and 74% | [5]; at 50.0 µM 70.5% and 77.3% | [5]; at 100.0 µM 72% | [6]; [18] 98% and 91% | [7]; at 100.0 µM 72% | [9]; at 100.0 µM 73% | [10]; [18] 81% and 91% | [15]; [18] 99% and 92% | [15]; at 50.0 µM 70.5% and 84.8% | [16]; at 100.0 µM 74%
inactive: [1]; at 1.2 µM -37% | [1]; at 3.7 µM -34% | [1]; at 11.0 µM -17% | [1]; at 33.0 µM 48% | [2]; at 1.2 µM -52% | [2]; at 3.7 µM -49% | [2]; at 11.0 µM -44% | [2]; at 33.0 µM 6% | [3]; at 1.2 µM -35% | [3]; at 3.7 µM -31% | [3]; at 11.0 µM -29% | [3]; at 33.0 µM -25% | [3]; at 100.0 µM -4% | [4]; at 1.2 µM -49% | [4]; at 3.7 µM -51% | [4]; at 11.0 µM -49% | [4]; at 33.0 µM -16% | [4]; at 100.0 µM 57% | [5]; at 1.2 µM -2% | [5]; at 3.7 µM -4% | [5]; [17] 43% and 15% | [5]; at 11.0 µM 11% | [5]; at 33.0 µM 52% | [6]; at 1.2 µM -30% | [6]; at 3.7 µM -23% | [6]; [17] 51% and -6% | [6]; at 11.0 µM -10% | [6]; at 33.0 µM -2% | [6]; at 50.0 µM 65.3% and 61.5% | [6]; at 100.0 µM 55% | [7]; at 1.2 µM -16% | [7]; at 3.7 µM -10% | [7]; at 11.0 µM -23% | [7]; at 33.0 µM 25% | [8]; [17] 10% and 18% | [9]; at 1.2 µM -51% | [9]; at 3.7 µM -62% | [9]; at 11.0 µM -42% | [9]; at 33.0 µM 15% | [10]; [17] 52% and -17% | [11]; at 1.2 µM -6% | [11]; at 3.7 µM 5% | [11]; [17] 43% and 5% | [11]; at 11.0 µM 24% | [11]; at 33.0 µM 40% | [11]; at 100.0 µM 65% | [12]; at 1.2 µM -32% | [12]; at 3.7 µM -18% | [12]; at 11.0 µM -17% | [12]; at 33.0 µM 4% | [12]; at 100.0 µM 66% | [13]; at 1.2 µM -44% | [13]; at 3.7 µM -31% | [13]; at 11.0 µM -28% | [13]; at 33.0 µM 9% | [13]; at 100.0 µM 65% | [14]; at 1.2 µM -20% | [14]; at 3.7 µM -8% | [14]; at 11.0 µM -6% | [14]; at 33.0 µM 30% | [14]; at 100.0 µM 59% | [15]; [17] 46% and 3% | [16]; at 1.2 µM -42% | [16]; at 3.7 µM -36% | [16]; at 11.0 µM -26% | [16]; at 33.0 µM 29%
70.2% (active) and 37.4% (inactive): [11]; at 50.0 µM
52% (inactive) and 93% (active): [11]; [18]
66.3% (inactive) and 80.8% (active): [8]; at 50.0 µM
